Screening data as filed in PubChem.
ELG1 genotox = induces genotoxicity in HEK293T cells with luciferase-tagged ELG1 | HEK293T ELG1-luciferase reporter, luminescence, 16 h | Potency, µM (titrated, usually from 46 µM), inactives show at the top dose activity change, positive = activation, usual class: activators | 330,000 compounds, 1.3% hits; note: % of control where 0% means no effect; nearly all actives have a fitted effect of over 60% in size
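HEK293T cells expressing luciferase-tagged ELG1 were exposed to compound or DMSO vehicle for 16 hr at 37 °C and 5% CO2. Luciferase activity was then measured with ONE-Glo after 30 min at room temperature.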
FLuc modulator = counter-screen for miR-21 project: firefly luciferase inhibitors or activators; P08659; purified FLuc, Km substrates, luminescence inhibition; Potency, µM (top dose mostly 57.5 µM), for inactives: at the highest dose activity change, negative = inhibition, most hits filed as inhibitors; 360,000 compounds, 6.9% hits; AID 588342;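 note: plate controls were vehicle for no effect and reference inhibitor for full effect; nearly all actives have a fitted effect of over 55% in size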
Target sequence (P08659 whole entry, looked up): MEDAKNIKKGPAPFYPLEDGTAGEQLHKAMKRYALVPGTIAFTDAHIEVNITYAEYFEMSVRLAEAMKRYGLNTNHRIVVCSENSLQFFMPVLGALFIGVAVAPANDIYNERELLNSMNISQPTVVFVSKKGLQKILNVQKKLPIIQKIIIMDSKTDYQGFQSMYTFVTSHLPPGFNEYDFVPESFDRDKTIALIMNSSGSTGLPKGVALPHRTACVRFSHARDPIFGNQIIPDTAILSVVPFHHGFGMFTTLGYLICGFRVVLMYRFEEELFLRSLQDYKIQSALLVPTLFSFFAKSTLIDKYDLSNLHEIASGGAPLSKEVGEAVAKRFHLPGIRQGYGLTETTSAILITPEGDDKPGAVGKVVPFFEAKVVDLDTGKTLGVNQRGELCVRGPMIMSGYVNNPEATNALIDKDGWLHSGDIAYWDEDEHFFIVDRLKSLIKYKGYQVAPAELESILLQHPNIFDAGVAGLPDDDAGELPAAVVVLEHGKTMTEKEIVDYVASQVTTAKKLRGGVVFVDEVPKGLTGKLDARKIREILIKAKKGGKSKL
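Purified P. pyralis luciferase, 10 nM final, with Km-level 10 uM D-luciferin and 10 uM ATP in 50 mM Tris acetate pH 7.5, 10 mM Mg acetate, 0.01% Tween-20, 0.05% BSA; 6-point qHTS titration about 60 µM downward; luminescence read.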
Luc counter = blocks Kinase-Glo luciferase, a counter-screen artifact. AID 1379. 200,000 compounds, 0.28% hits. Q27757. Kinase-Glo luciferase, ATP luminescence, 8 min. Potency, µM (highest dose often 38.3 µM), without a hit: at the top dose activity change, negative = inhibition, usual class: inhibitors; note: % is set by controls: 0 for no effect and ±100 for the full control effect; nearly all actives have a fitted effect of over 60% in size
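Inhibition of Kinase-Glo luciferase light generation was assessed at 10 uM ATP in pH 7.2 imidazole buffer, with luminescence measured after eight minutes at ambient temperature.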
NPC1 prom act = NPC1 promoter activation; 320,000 compounds, 2.4% hits; Huh7 NPC1 promoter luciferase reporter, 24 h; Potency, µM (titrated, usually from 9.22 µM), for the others: at the top dose activation, actives largely listed as activators; AID 485313; note: % of control where 0% means no effect; nearly all actives have a fitted effect of over 60% in size
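Cells: Huh7 expressing luciferase under the NPC1 promoter, 1500/well. Seeded 2 h, compound added, incubated 24 h at 37 °C. Luciferase reagent, 10 min ambient, then luminescence.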
SMN2 splice enh = enhancers of SMN2 splice variant expression | HEK293 SMN2-luciferase splicing reporter, luminescence, 30-36 h | Potency, µM (series often up to 46.1 µM), without a hit: at the highest dose activity change, positive = activation, hits mostly activators | 210,000 compounds, 2.8% hits; note: % of control where 0% means no effect; nearly all actives have a fitted effect of over 55% in size
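HEK293 cells carry an SMN2 […]–luciferase reporter in which exon 7 inclusion puts luciferase in frame. Cells were plated 10-12 h before compound addition, then incubated 30-36 h at 37C. ONE-Glo luminescence was read; sodium butyrate at 4.5 mM final served as control.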
Rab9 promoter act = Rab9 promoter activation; AID 485297; 320,000 compounds, 2.8% hits; Potency, µM (series often up to 9.22 µM), without a hit: at the top dose activation, negative = inhibition, usual class: activators; Huh7 Rab9 promoter-luciferase reporter, luminescence, 24 h; note: % of control where 0% means no effect; nearly all actives have a fitted effect of over 60% in size
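Promoter activation is measured as luciferase luminescence in Huh7 cells stably transfected with a Rab9 promoter–luciferase construct, following 24 h compound exposure at 37 °C and 10 min reagent incubation at ambient temperature.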
Active calls of the source: *; ? = inconclusive; / = not tested or not shown. Only some compounds are listed: those with a hit (about 7.4% of all), similar ones and a draw of the others. Calls come from the whole dose curve; as a rule, active = well fitted curve in the direction sought with a large enough effect; inconclusive = small, poorly fitted or top-dose-only effect, or another doubt; inactive = no such curve, though single readings can be large; an effect the other way counts as inactive or inconclusive. Potency is the fitted concentration of half-maximal effect.

SMILES	ELG1 genotox	FLuc modulator	Luc counter	NPC1 prom act	SMN2 splice enh	Rab9 promoter act
COc1cccc(OCCCCn2c(-c3ccc(Cl)cc3)nc3ccccc3c2=O)c1	/	-6%	/	/	-1%	/
Cc1ccc(C)c(CNC(=O)c2ccc3c(c2)nc2n3CCCCC2)c1	/	15µM*	/	/	/	/
COc1cc(C(=O)Nc2nc3ccc(S(C)(=O)=O)cc3s2)cc(OC)c1C	-2%	-10%	/	0%	/	1%
Cc1cccc(NC(=O)C2CCCN(S(=O)(=O)c3c(C)[nH]c(=O)[nH]c3=O)C2)c1C (stereo not given)	/	-6%	/	/	4%	/
COc1ccc(-c2nc3ccc(Cl)cn3c2Nc2ccc(C)cc2)cc1	/	-6%	/	/	10%	/
O=C(c1cc(-c2cccc(O)c2)on1)N1CCOCC1	2.9µM*	6.7µM*	-13%	?	?	?
Cc1cccc(-n2ncc3c(NC(C)C)ncnc32)c1	2.6µM*	2.4µM*	-3%	3.2µM*	3.5µM*	0.89µM*
COCCCNc1ncnc2c1c(-c1ccccc1)cn2-c1ccc(C)c(Cl)c1	/	-15%	/	/	/	/
CC1=CCC(C(=O)O)C(C(=O)Nc2ccc(-c3nc4ccc(C)cc4s3)cc2)C1 (stereo not given)	5.2µM*	3.4µM*	/	?	/	23%
CC(=O)CCc1ccc(OCCCOc2cccc3cccnc23)cc1	3%	21µM*	/	5%	/	0%
Cc1cccc(C(=O)Nc2ccc(N3CCC(CCN4CCOCC4)CC3)c(C(=O)O)c2)c1	/	0%	/	2%	/	-3%
COc1ccc(-c2noc(COc3ccc4c(c3)OCO4)n2)cc1	0%	5%	5%	-4%	2%	2%
COc1ccc(C2=C(C)C(N3CCC(C(=O)Nc4cc(C)ccc4C)CC3)=NS2(=O)=O)cc1	/	5%	/	/	/	/
CC1CCN(C(=O)CCc2nnc(-c3ccccc3)o2)CC1	?	15µM*	-1%	?	/	?
Cc1cnc(C(=O)Nc2ccc(F)cc2)cn1	?	24µM*	?	2.5µM*	13µM*	?
O=C(NC1CCCCC1)[C@H](O)[C@@H](O)C(=O)NC1CCCCC1	1%	7%	-4%	-1%	8%	-6%
Cn1cnnc1SCC(=O)Nc1sc2c(c1C#N)CCCCC2	7%	27µM*	-1%	10%	-17%	11%
O=C(CN1C(=O)c2ccccc2S1(=O)=O)c1ccc(OC(F)F)cc1	-12%	12µM*	/	-18%	/	-21%
CC(C)c1ccc(NS(=O)(=O)c2ccc3nc(-c4ccccc4)[nH]c3c2)cc1	/	5%	/	/	-25%	/
COc1cccc(C2CC(=O)Nc3c2c(=O)nc2c(C)cccn32)c1OC (stereo not given)	/	5%	/	/	/	/
O=C(CNC(=O)c1ccc(Cl)cc1Cl)OCC(=O)N1CCCC1	-1%	3%	/	1%	/	-5%
Oc1ccc([C@@H]2CNCCc3c2cc(O)c(O)c3Cl)cc1	/	/	1%	/	/	/
CC(CNC(=O)C1CCN(C(=O)c2cc3sccc3n2C)CC1)c1ccccc1 (stereo not given)	/	2%	/	/	?	/
c1ccc(-c2nnc(-c3ccccc3)nn2)cc1	?	0.38µM*	/	3.2µM*	/	1.3µM*
COc1ccccc1C(=O)N1CCc2ccccc21	5%	5%	-1%	-6%	-8%	-1%
O=C(Nc1ccccc1)c1ccc2ccccc2n1	?	4.8µM*	-7%	20%	?	?
CSc1ncc2c(n1)-c1ccccc1N(Cc1ccccc1)S2(=O)=O	/	-17%	/	/	/	/
